Measured values as given in patent US20100081621, “Crystal structure of the catalytic domain of the viral restriction factor APOBEC3G” (published 2010).

Molecular target: APOBEC3G R374E/R376D (Homo sapiens, UniProt Q9HC16 Q9HC16:1-384, R374E,R376D)
Test: FP; binding impaired by 46%; 5 mM MgCl2, 37 C
Conditions: tags: Sf9, pAcG2T; label: internal fluorescein-dT; ssDNA; [15 (fluorescein-dT)]
Experimental: Apo3G-DNA binding were monitored by changes in steady state fluorescence depolarization (rotational anisotropy). Reaction mixtures (70 μl), containing an F-labeled DNA ([…]) in buffer (50 mM HEPES, pH 7.3, 1 mM DTT and 5 mM MgCl₂) and varying concentration of 0 to 500 nM Apo3G, were incubated at 37° C. The sequence of the ssDNA is: tta gat gag tgt aa(FdT) gtg ata tat gtg tat. Rotational anisotropy was measured as described previously (Chelico et al., 2006). The fraction of DNA bound to protein was determined as described previously (Bertram et al., 2004).

Chain of APOBEC3G R374E/R376D (Q9HC16 whole entry R374E/R376D, one chain of several): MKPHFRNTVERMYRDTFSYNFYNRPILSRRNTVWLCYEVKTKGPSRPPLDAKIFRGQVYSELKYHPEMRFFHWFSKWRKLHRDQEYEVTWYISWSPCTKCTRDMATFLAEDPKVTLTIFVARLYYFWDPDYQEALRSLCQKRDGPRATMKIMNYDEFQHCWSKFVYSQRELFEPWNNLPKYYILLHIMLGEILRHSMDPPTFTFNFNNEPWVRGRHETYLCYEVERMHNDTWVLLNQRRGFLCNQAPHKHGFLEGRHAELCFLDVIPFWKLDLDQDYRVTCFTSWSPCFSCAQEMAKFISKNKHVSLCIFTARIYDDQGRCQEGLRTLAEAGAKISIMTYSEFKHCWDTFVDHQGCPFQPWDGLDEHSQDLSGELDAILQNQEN

Sequence	binding signal
TTAGATGAGTGTAATGTGATATATGTGTAT	54 % of wt
